Measurements reported in PubChem BioAssay (NCI).
Compounds without any hit were thinned out: in the full panel of roughly 79,000, 15% have a hit. No stated cut-off is given here; in the data, active means growth inhibition above about 70%; inactive means the rest.

Tests used:
[1] = NCI Yeast Anticancer Drug Screen. Data for the rad50 strain (AID 155);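 further: 0% = growth of vehicle-only cultures of the same strain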; conditions: S. cerevisiae rad50 strain growth inhibition; at 50.0 µM; stronger effect = higher value
Summary of the method: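 Relative growth inhibition (compound vs vehicle) was measured in yeast with a defined repair-gene alteration.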

[2] = NCI Yeast Anticancer Drug Screen. Data for the mec2-1 strain (AID 157); conditions: S. cerevisiae mec2-1 strain, at 50.0 µM, stronger effect = higher value
Summary of the method: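 Cells of the genetically defined mec2-1 yeast strain are incubated with test compound. Inhibition of growth is calculated against vehicle-treated controls.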

[3] = NCI Yeast Anticancer Drug Screen. Data for the sgs1 mgt1 strain (AID 161);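 further: 0% = growth of cultures given vehicle only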; conditions: S. cerevisiae sgs1 mgt1 strain, at 50.0 µM, stronger effect = higher value
Summary of the method: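 Mutant yeast exposed to compound; growth scored against vehicle-only wells.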

[4] = NCI Yeast Anticancer Drug Screen. Data for the cln2 rad14 strain (AID 165);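 further: 0% = growth equal to vehicle treated cultures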; conditions: S. cerevisiae cln2 rad14 strain, at 50.0 µM, stronger effect = higher value
Summary of the method: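 The screen exposed genetically defined yeast (cln2 rad14) to test compounds and scored growth inhibition relative to vehicle-treated controls.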

[5] = NCI Yeast Anticancer Drug Screen. Data for the bub3 strain (AID 167); conditions: S. cerevisiae bub3 mutant strain, at 50.0 µM, stronger effect = higher value
Summary of the method: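 Screening used yeast with an engineered genetic alteration affecting cell cycle control. Compound-exposed cultures were compared with vehicle cultures, and reduced growth was taken as inhibition.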

[6] = NCI Yeast Anticancer Drug Screen. Data for the mlh1 rad18 strain (AID 175); conditions: S. cerevisiae mlh1 rad18 strain growth inhibition; at 50.0 µM; stronger effect = higher value
Summary of the method: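 Compound-treated yeast growth, normalised to vehicle controls. Strain bears defined DNA repair mutations.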

Measured: growth inhibition

CCOC=C(C(=O)OCC)C(=O)OCC
inactive: [1] 22.1% | [2] -7.45% | [3] -6.5% | [4] -1% | [5] -10.6% | [6] 15.6%

CCC1(C)C(=O)C(C)(CC)C1=O (configuration not stated)
inactive: [1] 23.6% | [2] 20.6% | [3] 21.4% | [4] 0.6% | [5] 20% | [6] 6.85%

CNC(=S)NNC1=NCCCN1
inactive: [1] -48.5% | [2] -10.2% | [3] -25.9% | [4] 13.8% | [5] 9.75% | [6] -9.9%

CC1=C(C(=O)O)C(C)CC(=O)N1 (configuration not stated)
inactive: [1] 5.15% | [2] -3.4% | [3] -8.25% | [4] -12.4% | [5] 1.2% | [6] 7.9%

Nc1cc(=O)[nH]c(NCCCC(N)C(=O)O)n1 (configuration not stated)
inactive: [1] 5.95% | [2] 8.8% | [3] 6.55% | [4] -15.7% | [5] 0.85% | [6] 8.9%

C(=N\C(/N=C/c1ccccc1)c1ccccc1)/c1ccccc1
inactive: [1] 0.4% | [2] -4.8% | [3] -3.25% | [4] -43.8% | [5] 2.55% | [6] -6.2%

Nc1cccc(OCc2nc(N)nc(N)c2-c2ccc(Cl)cc2)c1
inactive: [1] -14% | [2] -14.4% | [3] -48.9% | [4] -6.6% | [5] -36% | [6] -20.9%

COc1cc2c(cc1OC)C(c1ccc([N+](=O)[O-])c(C)c1)=NCC2
inactive: [1] 28.1% | [2] -15.7% | [3] 39.5% | [4] 15.3% | [5] 19.4% | [6] 0.25%

O=C(NNC(=S)Nc1ccccc1)C12CC3CC(CC(C3)C1)C2
inactive: [1] -12% | [2] 31.4% | [3] 29.8% | [4] 14.7% | [5] 35.5% | [6] 1.3%

COc1ccc([N+](=O)[O-])cc1NC(=O)N/N=C(\C)C(C)(C)C
inactive: [1] 5.2% | [2] 18.2% | [3] 8.8% | [4] -9.35% | [5] 3.4% | [6] 6.3%

CN(C)CCNC(=O)c1cccc(C(C)(C)C)c1[N+](=O)[O-]
inactive: [1] -11.2% | [2] -30.1% | [3] -18.9% | [4] 0.35% | [5] -19.1% | [6] -20%

COC(=O)Cc1cccc2c(=O)c(S(=O)(=O)NC(=O)Nc3ccc(Cl)cc3)c(-c3ccccc3)oc12
inactive: [1] 20.9% | [2] 23.1% | [3] 31.6% | [4] 50.4% | [5] 35.4% | [6] 17.8%

O=C(CSc1nnc(-c2ccccc2NC(=O)C(F)(F)F)c(=O)[nH]1)NC(=O)Nc1ccccc1
inactive: [1] 31.7% | [2] -28.8% | [3] 11.7% | [4] 16.3% | [5] -8.35% | [6] 23.9%

CCCCN(CCCC)c1ccc(N=C(C#N)c2ccc(N(CCCC)CCCC)cc2)cc1
inactive: [1] -21.4% | [2] -14.2% | [3] 14% | [4] -38.8% | [5] -3% | [6] 19.5%

O=[N+]([O-])/C(C(Cl)=C(Cl)Cl)=C(\SCc1ccccc1)N1CCCCC1
inactive: [1] -25.6% | [2] -8.1% | [3] 6.75% | [4] 19.4% | [5] 31.7% | [6] 14.6%

N#CC(/C(=N\NC(=O)c1ccncc1)C(=O)Nc1ccc([N+](=O)[O-])cc1[N+](=O)[O-])c1nc(-c2ccc(Br)cc2)cs1 (configuration not stated)
inactive: [1] 0.25% | [2] -3.75% | [3] -15.1% | [4] 7.6% | [5] 12.9% | [6] -7.85%

Cn1c(=O)c2nc(SC3CCCCC3)n(C)c2n(C)c1=O
inactive: [1] -12.7% | [2] -9.05% | [3] -9.85% | [4] -28.3% | [5] 4.5% | [6] -15.3%

CCN(CCO)CCCC(C)Nc1ccnc2cc(Cl)ccc12 (configuration not stated)
inactive: [1] -43.2% | [2] -66.5% | [3] -33.4% | [4] -132% | [5] -45.9% | [6] -63.4%

O=S(=O)(O)Cc1cccc2ccccc12
inactive: [1] 38% | [2] 6.7% | [3] 11.8% | [4] -17.6% | [5] -2.65% | [6] 22.6%

Cc1ccccc1/C=N\N=C\c1ccco1
inactive: [1] -0.5% | [2] -6.5% | [3] -5.25% | [4] -10.7% | [5] 18.1% | [6] 44.6%

CC(=O)N1c2ccccc2C(C)(C)C1O (configuration not stated)
inactive: [1] 6.85% | [2] 17.1% | [3] -3.55% | [4] -13.7% | [5] -12.4% | [6] 3.7%

Cc1cccc(N=Cc2ccc(Cl)cc2Cl)c1C
inactive: [1] 34.6% | [2] 20.1% | [3] 26.7% | [4] 28.6% | [5] 19% | [6] 31.6%

CC(=O)C(N=NC1CCC(S(=O)(=O)NB2N=CS2)CC1)C(=O)Nc1ccccc1C (configuration not stated)
inactive: [1] -32.2% | [2] -1.05% | [3] -5.9% | [4] 16.5% | [5] 9.35% | [6] 15.4%

CNc1ccc(/C=C/c2ccnc3ccccc23)cc1
inactive: [1] 31.2% | [2] 46.2% | [3] 68.3% | [4] 27.6% | [5] 42.1% | [6] 49.8%

CC(O)C1CCCCN1 (configuration not stated)
inactive: [1] 2.6% | [2] -1.1% | [3] -8.85% | [4] 10.4% | [5] 14.2% | [6] -0.9%

CCC(C)(S)CN (configuration not stated)
inactive: [1] -1.55% | [2] -2.55% | [3] -7.35% | [4] -37.5% | [5] -11.4% | [6] -1.55%

N#Cc1nc(COCc2ccccc2)oc1N
inactive: [1] -19.9% | [2] -12.5% | [3] -5.45% | [4] 1.75% | [5] -19.5% | [6] -10.9%

O=C1CCCC2(c3ccc([N+](=O)[O-])cc3)C1C1C(=O)CCCC12c1ccc([N+](=O)[O-])cc1 (configuration not stated)
inactive: [1] 44% | [2] -0.6% | [3] 14.2% | [4] 12.6% | [5] 5.4% | [6] 5.5%

Nc1ncnc(N)c1NC(=O)c1cccc(F)c1
inactive: [1] 0.15% | [2] -1.3% | [3] -3.7% | [4] -39.2% | [5] -8.35% | [6] 1.5%

C=CC(=O)NC(C)C(=O)O (configuration not stated)
inactive: [1] -4.45% | [2] -2.5% | [3] 0% | [4] -7.05% | [5] -10.9% | [6] -4.15%

C/C(=C\c1ccc(Cl)cc1)C(C)(C)C(=O)O
inactive: [1] 15.1% | [2] -23.2% | [3] -1.25% | [4] -6.95% | [5] 11% | [6] 19.6%

O=C1CCC2=NCc3c(ccc4ccccc34)N12
inactive: [1] 4.7% | [2] -0.85% | [3] -12.9% | [4] -42.9% | [5] -12.3% | [6] -4%

CS(=O)(=O)OCC1OC(n2ccc(NC(=O)c3ccccc3)nc2=O)CC1OS(C)(=O)=O (configuration not stated)
inactive: [1] 0.5% | [2] -16.9% | [3] -5.8% | [4] -11.7% | [5] -14.8% | [6] -4%

CCOC(=O)C(/C=N\C(=S)Nc1ccc(OCC)cc1)=C(/O)c1ccccc1
inactive: [1] -49.1% | [2] -52.6% | [3] -26.6% | [4] -14.8% | [5] -30.2% | [6] 6.5%

CC(=O)NC1=NC(=O)/C(=C/c2ccc(/C=C3/C(=O)N=C(NC(C)=O)N3C)cc2)N1C
inactive: [1] -20.6% | [2] 11% | [3] 14.4% | [4] 35.6% | [5] -9.05% | [6] -27.2%

C=CC12CCC(CC1)n1c(=O)n(C)c(=O)n12
inactive: [1] -8.05% | [2] -11.7% | [3] -11.4% | [4] -34.5% | [5] -18% | [6] -6.8%

C#CCN(CCO)Cc1ccccc1
inactive: [1] -3.4% | [2] -18.6% | [3] -3.75% | [4] 9.25% | [5] -4% | [6] 2.7%
